The whole screen tested about 39,000 compounds, of which about 3,300 (8.5%) were called active. The sample as a whole holds a higher share of actives than the screen did.
System: HepG2
Test: cytotoxicity call (relative viability < 0.9)
Settings: 10 µM

Compound | cytotoxicity call
C[C@H](CO)N1C[C@H](C)[C@H](CN(C)S(=O)(=O)c2ccc(F)cc2)Oc2cc(C#Cc3ccc(F)cc3)ccc2S1(=O)=O | inactive
C[C@@H]1CN([C@H](C)CO)C(=O)c2cccc(NC(=O)c3ccc(-c4nccs4)cc3)c2O[C@@H]1CN(C)Cc1ccccc1 | inactive
Cc1ccc(S(=O)(=O)N2CCO[C@@H]2CNC(=O)C(=O)NCc2ccccn2)cc1 | inactive
C[C@@H]1CN([C@@H](C)CO)C(=O)c2c(c3ccccc3n2C)-c2ccccc2CO[C@H]1CN(C)Cc1ccc2c(c1)OCCN2C | active
C/C=C/c1cnc2c(c1)C(=O)N([C@H](C)CO)C[C@@H](C)[C@@H](CN(C)S(=O)(=O)c1ccc(OC)cc1)O2 | inactive
C[C@@H]1CCCCO[C@H](CN(C)CC2CCCCC2)[C@@H](C)CN([C@H](C)CO)C(=O)c2cc(NS(=O)(=O)c3ccc(F)cc3)ccc2O1 | inactive
C=CC(C)(O)CCC=C(C)CCC=C(C)C (stereo not given) | active
CC(C)NC(=O)Nc1ccc2c(c1)CC(=O)N([C@@H](C)CO)C[C@@H](C)[C@H](CN(C)C(=O)Nc1ccc3c(c1)OCO3)O2 | inactive
CCc1nc2ccc(C(=O)Nc3ccc(OC)c(OC)c3)cn2c1N(CC)Cc1cccc(Br)c1 | inactive
C[C@@H]1CCCCO[C@H](CN(C)C(=O)Nc2cccc3ccccc23)[C@H](C)CN([C@H](C)CO)C(=O)c2cc(NC(=O)C3CCCCC3)ccc2O1 | active
COc1ccc(NC(=O)Nc2ccc3c(c2)C(=O)N([C@@H](C)CO)C[C@H](C)[C@H](CN(C)C(=O)Nc2ccc(C(F)(F)F)cc2)OCCCC[C@H](C)O3)cc1 | inactive
CC(C)[C@H](NC(=O)[C@H](C)N(C)C)C(=O)N1CC[C@@H]2Oc3ccc(cc3)/C=C\NC(=O)[C@H](Cc3ccccc3)NC(=O)[C@H]21 | inactive
O=c1ncc(F)c[nH]1 | inactive
Cc1cccc(S(=O)(=O)N2C[C@@H](O)COC[C@@H]3O[C@H](CC(=O)NCc4ccncn4)CC[C@H]32)c1 | inactive
C[C@@H]1CN([C@@H](C)CO)C(=O)c2cc(NC(=O)Nc3ccc(F)cc3)ccc2O[C@H]1CN(C)S(C)(=O)=O | inactive
COc1ccc(CNC(=O)c2cc3c(c(-c4cccc(-c5ccc(C#N)cc5)c4)n2)[C@@H](CCO)N([S@](=O)C(C)(C)C)C3)cc1 | inactive
C[C@@H]1CCCCO[C@H](CN(C)Cc2ccc3c(c2)OCO3)[C@H](C)CN([C@@H](C)CO)C(=O)c2cc(NS(=O)(=O)c3ccc(Cl)cc3)ccc2O1 | active
C[C@@H]1CN([C@H](C)CO)C(=O)Cc2cc(NC(=O)Nc3ccc(C(F)(F)F)cc3)ccc2O[C@@H]1CN(C)Cc1ccc(C(=O)Nc2ccccc2N)cc1 | active
COc1ccc(NC(=O)N(C)C[C@H]2Oc3c(NS(=O)(=O)c4cn(C)cn4)cccc3C(=O)N([C@H](C)CO)C[C@@H]2C)cc1 | inactive
C[C@H](CO)N1C[C@H](C)[C@@H](CN(C)Cc2ccc(Oc3ccccc3)cc2)Oc2ccc(NC(=O)Cc3ccccc3)cc2C1=O | inactive
C[C@@H]1CN([C@H](C)CO)C(=O)c2cc(NS(=O)(=O)c3cccs3)ccc2O[C@@H](C)CCCCO[C@H]1CN(C)Cc1ccc2c(c1)OCO2 | inactive
O=C(O)[C@H]1C2C(=O)N3CCCO[C@@H]3[C@]23C=C[C@H]1O3 (stereo not given in full) | inactive
Cc1ccc(S(=O)(=O)N(C)C[C@@H]2OCCCC[C@@H](C)Oc3ccc(NC(=O)CCC(F)(F)F)cc3C(=O)N([C@H](C)CO)C[C@H]2C)cc1 | inactive
CS(=O)(=O)c1ccc(C(O)C(CO)NC(=O)C(Cl)Cl)cc1 (stereo not given) | inactive
C[C@H]1CN([C@@H](C)CO)C(=O)c2cc(C#CCN(C)C)cnc2O[C@H]1CN(C)C(=O)Nc1cccc(F)c1 | inactive

— the antibiotic and cytotoxicity screens of Wong et al. (2023)
